Laboratory results published in PubChem BioAssay.
Records with an inconclusive call do not appear. The source made the active and inactive calls.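 How the source made its calls, unless noted: active means normalized viability below 100% at a tested concentration; inactive means the rest.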

Tests used:
[1] = viability loss in pontine glioma line – cell-based, SU-DIPG-XVII, MIPE5.0, CellTiter-Glo, qHTS, dose response (AID 1347060; cut-off not given, nearly all actives have AC50 up to about 26 µM;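 further: cells exposed to compound for 48 hours before viability readout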); settings: CellTiter-Glo ATP luminescence
[2] = viability loss in pontine glioma line – cell-based, SU-DIPG-XIII, MIPE4.0, CellTiter-Glo, qHTS, dose response (AID 1347061; cut-off not given, nearly all actives have AC50 up to about 37 µM;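 further: cells exposed to compound for 48 hours before readout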); settings: CellTiter-Glo ATP luminescence
[3] = viability loss in pontine glioma line – cell-based, JHH-DIPG-1, MIPE4.0, CellTiter-Glo, qHTS, dose response (AID 1347062; cut-off not given, nearly all actives have AC50 up to about 27 µM;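 further: cells exposed to compound for two days before readout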); settings: JHH-DIPG-1 viability, CellTiter-Glo ATP luminescence
[4] = viability loss in pontine glioma line – cell-based, SU-DIPG-IV, MIPE4.0, CellTiter-Glo, qHTS, dose response (AID 1347063; cut-off not given, nearly all actives have AC50 up to about 30 µM;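 further: compound exposure lasted 48 hours before the viability readout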); settings: CellTiter-Glo ATP luminescence
[5] = viability loss in pontine glioma line – cell-based, SU-DIPG-XIII, MIPE5.0, CellTiter-Glo, qHTS, dose response (AID 1347064; cut-off not given, nearly all actives have AC50 up to about 23 µM;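 further: cells exposed to compound for 48 hours before the viability read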); settings: CellTiter-Glo ATP luminescence
[6] = viability loss in pontine glioma line – cell-based, SU-DIPG-XXV, MIPE5.0, CellTiter-Glo, qHTS, dose response (AID 1347065; cut-off not given, nearly all actives have AC50 up to about 26 µM;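 further: cells exposed to compound for 48 hours before ATP readout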); settings: CellTiter-Glo ATP luminescence
[7] = growth inhibition of DIPG cells – cell-based, MIPE4.0 library, CellTiter-Glo luminescence, qHTS (AID 1347066; cut-off not given, nearly all actives have AC50 up to about 30 µM;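 further: cells exposed to compound for 48 hours before readout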); settings: SU-DIPG-VI viability, CellTiter-Glo ATP luminescence
[8] = JHH-DIPG-1 glioma cell viability, MIPE5.0 library, CellTiter-Glo luminescence, qHTS (AID 1347067; cut-off not given, nearly all actives have AC50 up to about 26 µM;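 further: cells exposed to compound for 48 hours before readout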); settings: JHH-DIPG-1 glioma viability, CellTiter-Glo ATP luminescence
[9] = growth inhibition of DIPG cells – cell-based, MIPE5.0 library, qHTS (AID 1347068; cut-off not given, nearly all actives have IC50 up to about 30 µM;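 further: cells exposed to compound for 48 hours before viability readout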); settings: SU-DIPG-XXV viability
[10] = viability loss with induced miR-34 in A549 – imaging, A549 dox-inducible miR-34, nuclei and caspase counts, primary screen (AID 1347080;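 active means compounds whose cell count with miR-34 switched on is under 0.7 times the count with it off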); settings: A549 miR-34 inducible, Hoechst nuclei count, 48 h
[11] = compounds altering HSF1 focus formation in cells – imaging, Selleck Cancer Library (AID 1347162; in the data active means plate-normalised HSF1 focus index below about 0.46); settings: human cells, HSF1 nuclear foci imaging, at 10 µM; SSMD: measured here: HSF1 foci SSMD mean; cell count: measured here: cell number; plate-normalised HSF1 focus index: stronger effect = lower value
[12] = MELAS cybrid and Rieske KO viability enhancers – cell-based, MELAS cybrids, Rieske KO mouse fibroblasts, CellTiter-Glo, primary screen (AID 1508586;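 active means mean z-score across replicates of 1.96 or higher in either the MELAS or the Rieske mutant cell line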;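 further: z relative to plate mean and SD of compound and empty wells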); settings: low glucose
[13] = drug combination growth inhibition, ovarian cancer – cell-based, oncology-focused library, rucaparib conditional, profiling panel (AID 1508598); settings: patient-derived ovarian cancer cells, CellTiter-Glo viability, 144 h, stronger effect = lower value
[14] = growth inhibition, single agent or in combination, cell-based, chromothripsis tumors, cisplatin or BGB combos (AID 1671449; in the data active means inhibition above about 80%;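 further: cells exposed for 96 hours; 0% = vehicle DMSO and 100% = killing by high DMSO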); settings: LFS_MB_P medulloblastoma cells
[15] = growth inhibition, single agent and combos, cell-based, chromothripsis tumors, cisplatin or BGB combos (AID 1671450; in the data active means inhibition above about 80%;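 further: cells exposed to compound for four days; 0% = vehicle DMSO and 100% = cell killing by high DMSO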); settings: HDN33 neuroblastoma cells, stronger effect = higher value
[16] = growth inhibition, single agents and combos, ICB984, cell-based, cisplatin or BGB combos, synergistic combos for chromothripsis tumors (AID 1671451; call rule not given here;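 further: cells exposed for 96 hours before readout; 0% = vehicle DMSO and 100% = killing by high DMSO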); settings: ICB984 medulloblastoma cells, drug combinations, stronger effect = higher value
[17] = growth inhibition, single agents and combos, HTB85, cell-based, BGB or cisplatin IC20 combos, synergistic combos for chromothripsis tumors (AID 1671453; in the data active means inhibition above about 80%;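 further: cells exposed for 96 hours before readout; 0% = vehicle DMSO and 100% = high DMSO killing control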); settings: HTB85 osteosarcoma cells, drug combinations, stronger effect = higher value
[18] = growth inhibition, MDA-MB-436, cell-based, BGB or cisplatin combos, synergistic combos for chromothripsis tumors (AID 1671458; call rule not given here;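 further: cells exposed for 96 hours; 0% = vehicle DMSO and 100% = killing by high DMSO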); settings: MDA-MB-436 breast carcinoma growth inhibition, drug combinations, stronger effect = higher value
[19] = BT084 cell growth, single and combined drugs, ICGC_MB145, cisplatin and BGB IC40 combos (AID 1671461; in the data active means inhibition above about 80%;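 further: cells exposed to drugs for 96 hours; 0% = vehicle DMSO and 100% = high DMSO full killing control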); settings: BT084 medulloblastoma cells, drug combinations, stronger effect = higher value
[20] = RCMB18 cell growth, single agent and combined, cisplatin and BGB IC40 combos (AID 1671462; in the data active means inhibition above about 80%;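 further: cells exposed to compound for four days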); settings: RCMB18 medulloblastoma cells, stronger effect = higher value

## O=c1cc(N2CCOCC2)oc2c(-c3cccc4c3sc3ccccc34)cccc12
[1]
  AC50: 13.2 µM (active)
[2]
  outcome: inactive
[3]
  AC50: 23.5 µM (active)
[4]
  AC50: 14.8 µM (active)
[5]
  AC50: 16.6 µM (active)
[6]
  AC50: 14.8 µM (active)
[7]
  AC50: 18.7 µM (active)
[8]
  AC50: 16.6 µM (active)
[9]
  IC50: 29.5 µM (active)
[10]; stronger effect = lower value, cell number ratio, induced over uninduced
  fold change: 0.901 (inactive)
[10]; measured here: relative caspase fold change +Dox/-Dox
  fold change: 0.761
[10]; measured here: total cells with miR-34 induction, stronger effect = lower value
  cell count: 6010
[10]; measured here: total cells without miR-34 induction
  cell count: 6670
[11]
  SSMD: -0.228
  cell count: 7060
  plate-normalised HSF1 focus index: 0.984 (inactive)
[12]; MELAS cybrid survival, CellTiter-Glo 48 h, stronger effect = higher value
  z-score: -0.264 (inactive)
[12]; Rieske KO mouse fibroblast survival, CellTiter-Glo 72 h
  z-score: 1.08
[13]; at 0.000305 µM, OCI-C5x cells, with rucaparib 10 µM, 100% = cells with rucaparib alone
  viability: 98.4% (active)
[13]; at 0.000305 µM, OCI-C5x cells, without rucaparib
  viability: 106% (inactive)
[13]; at 0.000305 µM, OCI-P5x cells, with rucaparib 20 µM, 100% = cells with rucaparib alone
  viability: 104% (inactive)
[13]; at 0.000305 µM, OCI-P5x cells, without rucaparib
  viability: 99.9% (active)
[13]; at 0.00122 µM, OCI-C5x cells, with rucaparib 10 µM, 100% = cells with rucaparib alone
  viability: 100% (inactive)
[13]; at 0.00122 µM, OCI-C5x cells, without rucaparib
  viability: 104% (inactive)
[13]; at 0.00122 µM, OCI-P5x cells, with rucaparib 20 µM, 100% = cells with rucaparib alone
  viability: 103% (inactive)
[13]; at 0.00122 µM, OCI-P5x cells, without rucaparib
  viability: 102% (inactive)
[13]; at 0.00488 µM, OCI-C5x cells, with rucaparib 10 µM, 100% = cells with rucaparib alone
  viability: 101% (inactive)
[13]; at 0.00488 µM, OCI-C5x cells, without rucaparib
  viability: 103% (inactive)
[13]; at 0.00488 µM, OCI-P5x cells, with rucaparib 20 µM, 100% = cells with rucaparib alone
  viability: 107% (inactive)
[13]; at 0.00488 µM, OCI-P5x cells, without rucaparib
  viability: 99% (active)
[13]; at 0.0195 µM, OCI-C5x cells, with rucaparib 10 µM, 100% = cells with rucaparib alone
  viability: 98.9% (active)
[13]; at 0.0195 µM, OCI-C5x cells, without rucaparib
  viability: 103% (inactive)
[13]; at 0.0195 µM, OCI-P5x cells, with rucaparib 20 µM, 100% = cells with rucaparib alone
  viability: 107% (inactive)
[13]; at 0.0195 µM, OCI-P5x cells, without rucaparib
  viability: 92.1% (active)
[13]; at 0.0781 µM, OCI-C5x cells, with rucaparib 10 µM, 100% = cells with rucaparib alone
  viability: 108% (inactive)
[13]; at 0.0781 µM, OCI-C5x cells, without rucaparib
  viability: 98% (active)
[13]; at 0.0781 µM, OCI-P5x cells, with rucaparib 20 µM, 100% = cells with rucaparib alone
  viability: 98.6% (active)
[13]; at 0.0781 µM, OCI-P5x cells, without rucaparib
  viability: 90.1% (active)
[13]; at 0.313 µM, OCI-C5x cells, with rucaparib 10 µM, 100% = cells with rucaparib alone
  viability: 97% (active)
[13]; at 0.313 µM, OCI-C5x cells, without rucaparib
  viability: 99% (active)
[13]; at 0.313 µM, OCI-P5x cells, with rucaparib 20 µM, 100% = cells with rucaparib alone
  viability: 99.1% (active)
[13]; at 0.313 µM, OCI-P5x cells, without rucaparib
  viability: 91.6% (active)
[13]; at 1.25 µM, OCI-C5x cells, with rucaparib 10 µM, 100% = cells with rucaparib alone
  viability: 101% (inactive)
[13]; at 1.25 µM, OCI-C5x cells, without rucaparib
  viability: 108% (inactive)
[13]; at 1.25 µM, OCI-P5x cells, with rucaparib 20 µM, 100% = cells with rucaparib alone
  viability: 95.4% (active)
[13]; at 1.25 µM, OCI-P5x cells, without rucaparib
  viability: 85.4% (active)
[13]; at 5 µM, OCI-C5x cells, with rucaparib 10 µM, 100% = cells with rucaparib alone
  viability: 66.1% (active)
[13]; at 5 µM, OCI-C5x cells, without rucaparib
  viability: 89.5% (active)
[13]; at 5 µM, OCI-P5x cells, with rucaparib 20 µM, 100% = cells with rucaparib alone
  viability: 49.8% (active)
[13]; at 5 µM, OCI-P5x cells, without rucaparib
  viability: 78.7% (active)
[14]; at 0.5 µM, stronger effect = higher value
  inhibition: -9.52% (inactive)
[14]; measured here: combination with BGB IC20, at 0.005 µM
  inhibition: -35.2%
[14]; measured here: combination with BGB IC40, at 0.005 µM
  inhibition: -73.8%
[14]; measured here: combination with BGB IC40, at 0.05 µM
  inhibition: -46%
[14]; measured here: combination with cisplatin, at 0.5 µM, stronger effect = higher value
  inhibition: -30%
[14]; measured here: combination with cisplatin, at 5 µM, stronger effect = higher value
  inhibition: -29.6%
[15]; BGB combo, at 5 µM
  inhibition: -83.5%
[15]; at 0.5 µM
  inhibition: -25.6% (inactive)
[15]; cisplatin combo, at 5 µM
  inhibition: -52%
[15]; measured here: with BGB IC20 combination, at 0.5 µM
  inhibition: -33.3%
[15]; measured here: with cisplatin IC20 combination, at 0.5 µM
  inhibition: -8.96%
[15]; single agent, at 5 µM
  inhibition: -28.3%
[16]; BGB IC20 combo, at 0.005 µM
  inhibition: -21.3%
[16]; BGB IC40 combo, at 0.005 µM
  inhibition: -19.1%
[16]; BGB IC40 combo, at 0.05 µM
  inhibition: -12.3%
[16]; at 0.5 µM
  inhibition: -40.4% (inactive)
[16]; cisplatin combo, at 0.05 µM
  inhibition: -18%
[16]; cisplatin combo, at 0.5 µM
  inhibition: -48.2%
[16]; cisplatin combo, at 5 µM
  inhibition: -17.2%
[16]; measured here: 5 uM single agent, at 5 µM
  inhibition: -2.07%
[17]; at 0.5 µM
  inhibition: -12.3% (inactive)
[17]; measured here: with BGB IC20, at 0.5 µM
  inhibition: 1.92%
[17]; measured here: with BGB IC20, at 5 µM
  inhibition: -7.86%
[17]; measured here: with cisplatin IC20, at 0.5 µM
  inhibition: -21.1%
[17]; measured here: with cisplatin IC20, at 5 µM
  inhibition: -6.63%
[17]; single agent, at 5 µM
  inhibition: 12.4%
[18]; at 0.5 µM
  inhibition: -3.85% (inactive)
[18]; measured here: BGB combination, at 0.5 µM
  inhibition: 6.02%
[18]; measured here: BGB combination, at 5 µM
  inhibition: 9.28%
[18]; measured here: cisplatin combination, at 0.5 µM
  inhibition: -13%
[18]; measured here: cisplatin combination, at 5 µM
  inhibition: 5.38%
[19]; at 0.5 µM
  inhibition: -28.7% (inactive)
[19]; cisplatin combination, at 0.5 µM
  inhibition: -22.9%
[19]; cisplatin combination, at 5 µM
  inhibition: -216%
[19]; measured here: BGB IC40 combination 0.05 uM, at 0.05 µM
  inhibition: -22.7%
[19]; single agent, at 5 µM
  inhibition: -20.5%
[20]; at 0.5 µM
  inhibition: -29.6% (inactive)
[20]; cisplatin combo, at 5 µM
  inhibition: -34.8%
[20]; measured here: BGB IC40 combination, at 0.05 µM
  inhibition: -8.83%
[20]; measured here: combination with cisplatin, at 0.5 µM
  inhibition: -51.5%
[20]; single agent, at 5 µM
  inhibition: 0.048%
